Screens: PubChem BioAssay, Broad Institute
In the library only some 2.2% were active in any assay of this set; here they are far more common.
EBV LMP1 NFkB: Epstein-Barr LMP1 NF-kappaB reporter inhibition; LMP1-induced NF-kappaB luciferase reporter cells, luminescence; actives 0.69% (n = 350,000); inhibition, % at 12.5 µM; in the data active = inhibition above about 41%; inconclusive = no clear call, values can overlap the other calls;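 also: 0% = neutral control wells and 100% = reference inhibitor control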
PGC1a acetyl inh: PGC1a acetylation modulation, inhibitor mode; U2OS PGC1a acetylation, AlphaScreen anti-acetyl-lysine; with virally co-expressed GCN5 acetyltransferase; inhibition, % at 15.6 µM; actives 0.17% (n = 350,000); AID 651687;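 active = every replicate shows inhibition of at least 40%; inconclusive = mean inhibition at least 40% but some replicate below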;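 also: 0% = neutral control wells and 100% = positive control wells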
EWS-Fli inh: blocks EWS/Fli oncoprotein-driven transcription | A673 NR0B1-luciferase reporter, viability-normalised | inhibition, % at 12.6 µM | actives 0.67% (n = 350,000) | AID 651661;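 active = mean inhibition of at least 50% after viability correction, with every replicate also passing that limit; inconclusive = mean reaches 50% but only one of two replicates passes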;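 also: firefly luciferase signal divided by Alamar Blue viability fluorescence both relative to DMSO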
PAX8 reporter: PAX8 transcriptional activity inhibition. RMG-I TPO-luciferase reporter, SteadyGlo, 24 h. inhibition, % at 12.6 µM. actives 1.2% (n = 360,000). AID 652154;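 active = mean replicate inhibition at least 60% with every replicate also reaching 60%; inconclusive = only one of the two criteria is met; inactive = mean below 60% and not all replicates reaching 60%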;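 also: luciferase light reporting Pax8 driven TPO promoter activity; plate controls were median of neutral control wells for no effect and mitoxantrone controls for full effect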
TRPM1 prom inh: inhibitors of MITF-driven TRPM1 promoter in melanoma cells; SK-MEL-5 TRPM1 promoter luciferase, 24 h; inhibition, % at 12.5 µM; actives 0.83% (n = 330,000);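 active = mean inhibition across replicates of 60% or more, whatever share of single replicates reaches that level; inconclusive = some that reach 60%, reason not given; inactive = mean inhibition across replicates below 60%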
LGR2 inh: Drosophila LGR2 receptor signaling inhibition; AID 720647; actives 0.35% (n = 380,000); inhibition, % at 9.99 µM; HEK293 LGR2, CRE-luciferase, bursicon-stimulated, 4 h;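 active = drop in luminescence signal, shown as inhibition above about 50% in the replicate tests, limit read from the data, passing the limit was not always enough; inconclusive = probably only some replicates passing the limit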;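 also: agonist challenge used bursicon conditioned medium at about half maximal strength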
Numbers without * were called inactive; ? = inconclusive; / = no result given.

SMILES	EBV LMP1 NFkB	PGC1a acetyl inh	EWS-Fli inh	PAX8 reporter	TRPM1 prom inh	LGR2 inh
CCCC(=O)Nc1ccc2c(c1)OC[C@@H](C)N(C(=O)Cc1cccnc1)C[C@@H](C)[C@H](OC)CN(C)C2=O	/	0	0	/	/	5
COc1ccc(NC(=O)c2ccc(-c3ccccc3)cc2)cc1S(=O)(=O)N1CCOCC1	51*	0	11	41	43	15
C[C@@H]1CN([C@H](C)CO)C(=O)c2cc(-c3cccnc3)cnc2O[C@@H]1CN(C)Cc1ccc(-c2ccccc2)cc1	/	-8	-7	/	/	-11
CCOC(=O)c1nnn(-c2ccc([N+](=O)[O-])cc2[N+](=O)[O-])c1C	-35	5	0	30	77*	24
CC(C)C#Cc1cnc2c(c1)C(=O)N([C@H](C)CO)C[C@H](C)[C@@H](CN(C)C(=O)C1CCC1)O2	/	-27	8	/	/	-12
Cc1ccc2nc(-c3ccc(NC(=S)NC4CC(C)(C)NC(C)(C)C4)cc3)sc2c1	-78	-5	15	91*	-45	62*
CN1C(=O)c2cc(NC(=O)c3cccc(F)c3)ccc2OC[C@@H]2O[C@H](CC(=O)O)CC[C@@H]21	/	5	-8	19	/	5
C[C@@H]1CN([C@@H](C)CO)S(=O)(=O)c2ccc(C#Cc3ccccc3)cc2O[C@@H]1CN(C)C(=O)Nc1ccc2c(c1)OCO2	/	-5	7	40	/	9
N/C(=N\OC(=O)/C=C/c1ccccc1Cl)c1cccnc1	/	-2	-102	-134	/	7
C[C@@H]1CN([C@@H](C)CO)C(=O)c2cccc(NC(=O)c3ccc(-c4nccs4)cc3)c2O[C@H]1CN(C)C(=O)Nc1ccc(C(F)(F)F)cc1	/	6	3	/	/	-11
CC(=NNC(=S)N1CCN(C2CCCCCC2)CC1)c1ccccn1	16	14	48	94*	83*	-18
Cc1ccc(C(=O)C(C(=O)/C=C/c2ccccc2)=C2SCCCS2)cc1	-11	8	/	/	86*	/
CC(C)CN1CCN(C(=O)COC(=O)c2ccc(S(C)(=O)=O)c([N+](=O)[O-])c2)CC1	/	-68	34	112*	/	23
C=C1C(=O)[C@]23C[C@H]1CC[C@H]2[C@]1(C)[C@@H](OC(C)=O)CC[C@@](C)(C(=O)O)[C@H]1C[C@@H]3O	/	15	38	101*	/	32
CC(OC(=O)c1ccc(S(C)(=O)=O)c([N+](=O)[O-])c1)C(=O)NC1C2CC3CC(C2)CC1C3 (configuration not stated)	/	/	50	106*	/	8
c1ccc(CCNc2nc(-c3ccccn3)nc3ccccc23)cc1	46*	1	8	15	29	29
CNC(=O)CSc1nnc(-c2ccco2)n1-c1ccccc1	2	14	4	-8	16	3
CC[n+]1c(/C=C/Nc2ccccc2)sc2ccccc21	5	-3	/	-10	6	/
OCCN(CCO)CC(O)COCCC12CC3CC(CC(C3)C1)C2 (configuration not stated)	73*	16	/	/	-4	/
CCC(c1nc2ccccc2[nH]1)n1c(C)nc2ccccc21 (configuration not stated)	/	/	-2	-7	/	-6
C[C@@H]1CCCCO[C@H](CN(C)S(=O)(=O)c2ccc(Cl)cc2)[C@@H](C)CN([C@@H](C)CO)C(=O)c2cc(NC(=O)NC3CCCCC3)ccc2O1	/	14	-3	23	/	9
COc1ccc(/C=C2/SC(=S)N(CCCC(=O)Nc3ccc(O)cc3)C2=O)cc1OC	21	/	17	/	5	11
Cc1ccc2c(c1)c1ccc3c(c1n2C)C(=O)C=CC3=O	-69	-2	40	2	93*	-11
C[C@H](CO)N1C[C@H](C)[C@H](CN(C)Cc2ccccc2)Oc2ncc(-c3ccc(F)cc3)cc2C1=O	/	-9	-1	/	/	-1
O=C(NCc1cccnc1)/C(=C/c1ccc(-c2ccc(Cl)cc2)o1)S(=O)(=O)c1ccccc1	-52	-360	69*	/	93*	99*
SMILES	EBV LMP1 NFkB	PGC1a acetyl inh	EWS-Fli inh	PAX8 reporter	TRPM1 prom inh	LGR2 inh
C[C@@H]1CN([C@H](C)CO)C(=O)Cc2cc(NS(=O)(=O)c3ccc(Cl)cc3)ccc2O[C@@H]1CN(C)Cc1ccc(-c2ccccc2)cc1	/	-27	8	11	/	-2
C[C@@H]1CN([C@@H](C)CO)C(=O)Cc2cc(NC(=O)Nc3ccc(F)cc3)ccc2O[C@H]1CN(C)Cc1ccc(C(F)(F)F)cc1	/	-3	54*	/	/	24
CC=Cc1ccc2n(c1=O)C[C@@H]1[C@@H](CO)[C@H](C(=O)NCc3ccc4c(c3)OCO4)[C@H]2N1C(=O)CC (mixture of isomers)	/	/	9	-1	/	0
O=C(Nc1nccs1)c1cc(Cl)ccc1[N+](=O)[O-]	6	/	/	-4	13	-1
CN(CCC#N)C(=O)COC(=O)c1ccccc1C(=O)c1ccc(Cl)c([N+](=O)[O-])c1	-8	-60	46	11	66*	/
O=C(CSc1nc(-c2ccccc2)ns1)N1CCOCC1	-18	/	-88	-103	-49	-24
Cc1noc(C)c1S(=O)(=O)N(C)C[C@H]1OCc2ccccc2-c2c(n(C)c3ccccc23)C(=O)N([C@H](C)CO)C[C@@H]1C	/	5	7	-1	/	16
O=C(CCNc1ccc(F)cc1)c1cc2ccccc2o1	-17	/	11	18	-18	-29
Cc1ccc(OCCC(=O)OCC(=O)c2c(N)n(CC(C)C)c(=O)n(C)c2=O)cc1	72*	-5	4	-6	3	5
C[C@@H]1CN([C@@H](C)CO)C(=O)c2ccccc2-c2ccccc2CO[C@H]1CN(C)Cc1ccccc1C(F)(F)F	/	-5	23	79*	/	14
COc1ccc(NC(=O)Nc2ccc3c(c2)C(=O)N([C@@H](C)CO)C[C@@H](C)[C@@H](CN(C)Cc2ccc(C(=O)Nc4ccccc4N)cc2)O3)cc1	/	8	40	/	/	7
C[C@H]1CN([C@@H](C)CO)C(=O)Cc2cc(NS(C)(=O)=O)ccc2O[C@@H]1CN(C)C(=O)Nc1ccc2c(c1)OCO2	/	2	-9	-28	/	11
